Active and inactive are the calls of the source. How the source made its calls: active means hit-call score of the fitted dose curve at least 0.9, where 1 is the maximum; inactive means score below 0.9.
Legend:
[1] = ATG_ISRE_CIS: Attagene CIS-FACTORIAL HepG2 Assay for human Interferon Regulatory Factor 1 (IRF1) binding to an Interferon-Stimulated Response Element (ISRE) (AID 2282948); conditions: HepG2 ISRE cis-reporter (Attagene), mRNA transcription readout; actives raise or lower the signal
In short: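 Read-out: fluorescent RT-PCR products resolved by capillary electrophoresis, reporting endogenous transcription factor activity via ISRE-driven reporter mRNA in transfected HepG2 cells dosed for 24 h; gain or loss fitted relative to DMSO.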

[2] = ATG_M_32_CIS: Attagene CIS-FACTORIAL HepG2 Assay for M32 Transcription Factor (Internal Marker) (AID 2282949); conditions: HepG2 Attagene cis-factorial M32 reporter, mRNA; actives raise or lower the signal;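 further: background control marker of the multiplexed CIS panel rather than a real target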
In short: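 Transient MRTU transfection of HepG2; 24 h compound treatment; TriZol RNA, oligo(dT) RT, reporter PCR, 6-FAM primer extension, HpaI cut, CE. Gain/loss of signal vs DMSO.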

[3] = ATG_M_06_CIS: Attagene CIS-FACTORIAL HepG2 Assay for M06 Transcription Factor (Internal Marker) (AID 2282950); conditions: HepG2 Attagene CIS-FACTORIAL M06 internal marker reporter; actives raise or lower the signal
In short: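 Measured 24 h post-dosing in transiently transfected HepG2 cells, this internal-marker endpoint reports reporter mRNA via RT-PCR with fluorescent primer extension and capillary electrophoresis. DMSO served as negative control and baseline for bidirectional fitting.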

[4] = biological target: Hypoxia-inducible factor 1-alpha (Homo sapiens) (UniProt Q16665); assay: ATG_HIF1a_CIS: Attagene CIS-FACTORIAL HepG2 Assay for human Hypoxia Inducible Factor 1 (HIF1A) (AID 2282951); conditions: HepG2 Attagene cis-factorial HIF1a reporter transcription; actives raise or lower the signal
In short: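 HepG2 cells transiently transfected with multiplexed cis-promoter reporter units; reporter mRNA read 24 h after dosing by RT-PCR, 6-FAM primer-extension labelling, HpaI digestion and capillary electrophoresis. Bidirectional fit versus DMSO baseline.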

[5] = biological target: Hepatocyte nuclear factor 6 (Homo sapiens) (UniProt Q9UBC0); assay: ATG_HNF6_CIS: Attagene CIS-FACTORIAL HepG2 Assay for human Hepatocyte Nuclear Factor 6 (HNF6) (AID 2282952); conditions: HepG2 Attagene cis-factorial HNF6 reporter transcription; actives raise or lower the signal
In short: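 Activity values derive from bidirectional fitting against DMSO of reporter mRNA levels, measured by capillary electrophoresis of labelled RT-PCR products from HepG2 cells exposed 24 h.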

[6] = ATG_MRE_CIS: Attagene CIS-FACTORIAL HepG2 Assay for human Metal Responsive Element (MRE) (AID 2282954); conditions: HepG2 MRE cis-reporter transcription, Attagene multiplex; actives raise or lower the signal
In short: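 Multiplexed cis-reporter assay in human HepG2 liver cells, 24 h incubation with test chemical. Reporter transcripts measured by RT-PCR and capillary electrophoresis; values from bidirectional curve fitting versus DMSO.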

[7] = ATG_PBREM_CIS: Attagene CIS-FACTORIAL HepG2 Assay for human Phenobarbital-responsive Enhancer Module (PBREM) (AID 2282955); conditions: HepG2 PBREM cis-reporter, Attagene multiplexed transcription; actives raise or lower the signal
In short: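 HepG2 cells transiently transfected with multiple cis-regulated reporter transcription units; endogenous factor activity at the PBREM element measured as reporter mRNA 24 h after dosing, via RT-PCR and capillary electrophoresis of fluorescent fragments; bidirectional fitting versus DMSO.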

[8] = biological target: Heat shock factor protein 1 (Homo sapiens) (UniProt Q00613); assay: ATG_HSE_CIS: Attagene CIS-FACTORIAL HepG2 Assay for human Heat Shock Transcription Factor 1 (HSE) (AID 2282953); conditions: HepG2 HSE cis-reporter, Attagene RNA transcription; actives raise or lower the signal
In short: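 Reporter mRNA induction in HepG2 is measured 24 h after dosing, using transiently transfected multiplexed cis-regulated reporter units. Signal comes from capillary electrophoresis of labelled RT-PCR products, with DMSO as negative control.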

[9] = ATG_GRE_CIS: Attagene CIS-FACTORIAL HepG2 Assay for human Glucocorticoid Response Elements (GRE) (AID 2282947); conditions: HepG2 GRE cis-reporter, Attagene multiplex mRNA; actives raise or lower the signal
In short: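 Multiplexed cis-reporter mRNA induction, HepG2, 24 h post-dose. RT-PCR, FAM-labelled, HpaI-digested amplicons by CE. Bidirectional fit vs DMSO.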

Measured: AC50

Heat shock factor protein 1 (Homo sapiens), sequence (Q00613 whole entry, looked up): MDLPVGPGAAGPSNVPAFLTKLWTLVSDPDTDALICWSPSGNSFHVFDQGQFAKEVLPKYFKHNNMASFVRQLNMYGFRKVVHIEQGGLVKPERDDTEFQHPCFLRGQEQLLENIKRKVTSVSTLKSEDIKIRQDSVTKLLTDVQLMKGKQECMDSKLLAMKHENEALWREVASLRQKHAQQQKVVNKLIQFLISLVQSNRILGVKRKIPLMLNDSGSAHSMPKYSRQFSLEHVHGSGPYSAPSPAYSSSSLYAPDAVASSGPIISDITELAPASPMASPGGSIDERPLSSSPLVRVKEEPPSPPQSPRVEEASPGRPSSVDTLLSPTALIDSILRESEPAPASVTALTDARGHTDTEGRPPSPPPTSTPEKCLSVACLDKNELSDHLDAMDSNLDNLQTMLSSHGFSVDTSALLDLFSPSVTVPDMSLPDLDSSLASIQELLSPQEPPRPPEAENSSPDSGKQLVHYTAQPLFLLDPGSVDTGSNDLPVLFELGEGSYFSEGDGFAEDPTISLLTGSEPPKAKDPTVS
Hypoxia-inducible factor 1-alpha (Homo sapiens), sequence (Q16665 whole entry, looked up): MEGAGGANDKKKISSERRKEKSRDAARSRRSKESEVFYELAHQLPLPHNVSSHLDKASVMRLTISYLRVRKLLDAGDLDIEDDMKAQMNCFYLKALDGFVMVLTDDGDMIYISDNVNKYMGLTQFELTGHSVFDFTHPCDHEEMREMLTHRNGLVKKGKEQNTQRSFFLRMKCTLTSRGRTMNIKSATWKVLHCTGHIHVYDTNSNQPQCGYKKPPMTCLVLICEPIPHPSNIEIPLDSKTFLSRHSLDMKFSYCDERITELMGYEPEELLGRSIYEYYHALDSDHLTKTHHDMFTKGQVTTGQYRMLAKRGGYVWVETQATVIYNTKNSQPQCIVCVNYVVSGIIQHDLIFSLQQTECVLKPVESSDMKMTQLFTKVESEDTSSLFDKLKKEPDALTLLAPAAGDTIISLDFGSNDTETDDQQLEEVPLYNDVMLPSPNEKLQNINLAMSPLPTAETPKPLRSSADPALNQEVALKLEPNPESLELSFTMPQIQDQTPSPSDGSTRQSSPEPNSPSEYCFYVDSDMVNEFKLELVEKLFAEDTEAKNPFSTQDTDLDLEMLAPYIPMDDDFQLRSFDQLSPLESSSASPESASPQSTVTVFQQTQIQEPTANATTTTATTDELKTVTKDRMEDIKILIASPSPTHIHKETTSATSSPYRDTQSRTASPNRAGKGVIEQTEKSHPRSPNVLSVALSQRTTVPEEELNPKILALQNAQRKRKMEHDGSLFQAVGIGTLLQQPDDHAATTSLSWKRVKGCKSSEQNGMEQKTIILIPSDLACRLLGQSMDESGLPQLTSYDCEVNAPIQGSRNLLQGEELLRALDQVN
Hepatocyte nuclear factor 6 (Homo sapiens), sequence (Q9UBC0 whole entry, looked up): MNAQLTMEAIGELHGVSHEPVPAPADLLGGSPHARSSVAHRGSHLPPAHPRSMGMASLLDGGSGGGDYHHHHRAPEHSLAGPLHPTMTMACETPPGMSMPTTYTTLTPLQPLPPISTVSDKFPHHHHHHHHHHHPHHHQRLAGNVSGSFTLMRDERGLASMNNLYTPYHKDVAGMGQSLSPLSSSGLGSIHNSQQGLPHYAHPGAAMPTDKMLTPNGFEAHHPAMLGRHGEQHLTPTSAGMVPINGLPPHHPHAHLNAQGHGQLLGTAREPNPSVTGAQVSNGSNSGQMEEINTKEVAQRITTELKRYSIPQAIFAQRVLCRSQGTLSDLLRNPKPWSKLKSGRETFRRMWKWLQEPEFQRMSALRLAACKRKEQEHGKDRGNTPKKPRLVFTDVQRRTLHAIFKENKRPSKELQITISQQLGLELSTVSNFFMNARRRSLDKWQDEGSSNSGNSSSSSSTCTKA

Cc1cccc(C(=O)O)c1
not listed: [8] | [9]
inactive: all other assays above

Cc1cc(C)c(C)c(O)c1
not listed: [6] | [9]
inactive: all other assays above

COC(=O)c1c(C)cc(O)c(C)c1O
not listed: [9]
inactive: all other assays above

CCN(Cc1cccc(S(=O)(=O)O)c1)c1ccc(C(=C2C=CC(=[N+](CC)Cc3cccc(S(=O)(=O)[O-])c3)C=C2)c2ccccc2)cc1
active: [8] 83 µM
not listed: [9]
inactive: all other assays above

O=C1C(N(CO)C(=O)NCO)N(CO)C(=O)N1CO (stereo not given)
not listed: [1] | [4] | [9]
inactive: all other assays above

COCCOCCOCCOCCOC
inactive: [9] | [2] | [3] | [5] | [6]

O=C1CCCC(=O)O1
not listed: [8] | [9]
inactive: all other assays above

CC1=CC[C@H]2C[C@@H]1C2(C)C
not listed: [4] | [7] | [9]
inactive: all other assays above

O=CN1CCCCC1
not listed: [8] | [9]
inactive: all other assays above

CC/C=C\CCOC(=O)CCCCC
not listed: [6] | [9]
inactive: all other assays above

C=CC(=O)NC(C)(C)CS(=O)(=O)O
not listed: [4] | [9]
inactive: all other assays above

CCC(C)(C)C1CCCCC1OC(C)=O (stereo not given)
not listed: [9]
inactive: all other assays above

N#CCc1ccc(Cl)cc1Cl
not listed: [9]
inactive: all other assays above

CCCCCCC1(C)CCC(=O)O1 (stereo not given)
not listed: [3] | [9]
inactive: all other assays above

CCO[Si](CCCN=C=O)(OCC)OCC
not listed: [9]
inactive: all other assays above

Cc1c(C)c([N+](=O)[O-])c(C(C)(C)C)c([N+](=O)[O-])c1C
not listed: [9]
inactive: all other assays above

CC(CC=O)c1ccccc1 (stereo not given)
active: [1] 56.1 µM | [6] 104 µM
not listed: [4] | [9]
inactive: all other assays above

CCOc1ccc(N)c([N+](=O)[O-])c1
not listed: [1] | [9]
inactive: all other assays above

O=C(C=Cc1ccccc1)OCc1ccccc1
not listed: [1] | [3]
inactive: all other assays above

CC(=O)OCc1ccco1
not listed: [9]
inactive: all other assays above

C[C@]12C=CC(=O)C=C1CC[C@@H]1[C@@H]2[C@@H](O)C[C@@]2(C)[C@H]1CC[C@]2(O)C(=O)CO
active: [9] 394 nM
inactive: [2] | [3] | [5] | [8] | [7]

CC1(C)O[C@@H]2C[C@H]3[C@@H]4C[C@H](F)C5=CC(=O)CC[C@]5(C)[C@H]4[C@@H](O)C[C@]3(C)[C@]2(C(=O)CO)O1
inactive: [2] | [3] | [5] | [8] | [6]
active: [9] 82.3 nM

C[Si](C)(CCCN)O[Si](C)(C)CCCN
not listed: [1] | [4]
inactive: all other assays above

CCOC(=O)N1CCC(=C2c3ccc(Cl)cc3CCc3cccnc32)CC1
active: [4] 7.91 µM | [6] 10.7 µM | [7] 0.933 µM
inactive: [9] | [2] | [3] | [5]

CC(C)=CCC[C@H](C)CCO
not listed: [7] | [9]
inactive: all other assays above

COC(=O)/C=C\C(=O)O
not listed: [1] | [3] | [8]
inactive: all other assays above

CC(C)CCCC(C)CC=O (stereo not given)
not listed: [1] | [7] | [9]
inactive: all other assays above

CCCCC/C=C\C/C=C\CCCCCCCC(=O)OC
active: [1] 80.7 µM | [8] 153 µM
not listed: [3] | [9]
inactive: all other assays above

N[C@H]1C(O)O[C@H](CO)[C@H](O)[C@@H]1O (stereo not given in full)
not listed: [3] | [4] | [9]
inactive: all other assays above

CC1=CC[C@H](C(C)C)C=C1
not listed: [6] | [8] | [9]
inactive: all other assays above

CC(C)(C)C(=O)CCc1ccc(Cl)cc1
not listed: [9]
inactive: all other assays above

CCN(CC#N)c1cccc(C)c1
not listed: [9]
inactive: all other assays above

CC1(C)S[C@@H]2[C@H](NC(=O)COc3ccccc3)C(=O)N2[C@H]1C(=O)O
not listed: [1] | [3] | [4]
inactive: all other assays above

O=S(=O)(Oc1ccc(Cl)cc1Cl)c1ccccc1
active: [6] 32.8 µM | [7] 7.97 µM
not listed: [9]
inactive: all other assays above

C1=Cc2ccccc2C1
not listed: [8] | [9]
inactive: all other assays above

O=S1(=O)OC(c2ccc(O)cc2)(c2ccc(O)cc2)c2ccccc21
not listed: [9]
inactive: all other assays above

N#[N+]c1ccc2c(S(=O)(=O)[O-])cccc2c1O
not listed: [1] | [8] | [9]
inactive: all other assays above

C=C(C)[C@H]1CC=C(C)CC1
not listed: [9]
inactive: all other assays above

Cc1ccc(C(C)(C)C)cc1
not listed: [3] | [6] | [9]
inactive: all other assays above

COC=O
not listed: [9]
inactive: all other assays above
